# Experimental data published in ChEMBL document CHEMBL3433997, “St. Jude Leishmania screening dataset” (2016).
# Molecular target: Glucose transporter (Leishmania mexicana) (UniProt O61059)
# Assay: ST_JUDE_LEISH: Cytotoxicity at 2uM final concentration against transgenic Leishmania Mexicana promastigotes LmGT2 that are glucose transport deficient and complemented with the L. Mexicana glucose transporter 2. Activity is measured by DNA content using SYBR green in vitro
# Type: functional
row,SMILES,inhibition [%]
1,CCc1nc(N)nc(N)c1-c1ccc(F)cc1,5.14
2,Clc1ccc(OCc2ccccc2)c(-c2nc(-c3nc4ncc(Br)cc4[nH]3)cs2)c1,1.99
3,O=c1cc(NCCCNCc2cccc(OC(F)(F)C(F)F)c2)[nH]c2ccccc12,5.78
4,CCOc1ccccc1CNc1nccc(NCc2ccc(Cl)cc2Cl)n1,9.92
5,COC(=O)c1cccc(CNCc2ccc(-c3ccc(-c4nc5cc(F)ccc5[nH]4)s3)cc2)c1,1.42
6,NC(=O)c1ccc(NC(=O)CN(Cc2ccc(Cl)cc2)S(=O)(=O)c2ccccc2)cc1,7.46
7,Cn1ccnc1S(=O)(=O)CCNCc1ccc(-c2ccc3ncnc(Nc4ccc(OCc5cccc(F)c5)c(Cl)c4)c3c2)o1,0.71
8,c1ccc(Oc2ccc(Nc3ccnc4cc(-c5cccc(CN6CCOCC6)c5)ccc34)cc2)cc1,1.46
9,CCc1c(C(=O)NC2CCC(N3CCC(c4ccccc4OC)CC3)CC2)[nH]c2ccc(OC)cc12 (stereo not given),0.22
10,CC(=O)Nc1ccc(-c2nc3ccc(-c4nc5ccc(NC(C)=O)cc5[nH]4)cc3[nH]2)cc1,5.3
11,CCN(CC)CCN(Cc1ccc(-c2ccc(C(F)(F)F)cc2)cc1)C(=O)Cn1c(CCc2ccc(F)c(F)c2F)nc(=O)c2cccnc21,-0.8
12,Cc1cc(N)c2cc(NC(=O)c3cccc(C(=O)Nc4ccc5nc(C)cc(N)c5c4)c3)ccc2n1,-2.06
13,CN1CCN(c2cc(-c3cccc(C(F)(F)F)c3)nc(-c3ccncc3)n2)CC1,-2.16
14,Cc1c(CNCCCNc2cc(=O)c3ccccc3[nH]2)sc(/C=N/O)c1Br,5.31
15,CCN(CC)CCCNCc1ccc(-c2ccc(C(F)(F)F)cc2)cc1,-0.45
16,CN(C)CCCNc1nccc(N(C)c2ccc(NC(=O)Nc3cc(C(F)(F)F)ccc3F)cc2)n1,-0.59
17,Cc1cc(N/N=C/c2cccc([N+](=O)[O-])c2)c2ccccc2n1,4.98
18,N#Cc1cc(N(CCCOc2cccc(OC(F)(F)F)c2)Cc2ccccc2C(F)(F)F)ccc1C(F)(F)F,0.94
19,O=C(Nc1cccc(CN2CCCN(Cc3ccsc3)CC2)c1)c1ccc(-c2ccccc2)cc1,1.6
20,CCOc1ccc(C2CCN(CCN3CCC(NC(=O)c4ccc(-c5ccc(C(F)(F)F)cc5)cc4)CC3)CC2)c(OCC2CC2)c1,2.81

row,SMILES,inhibition [%]
1,Cc1nn(-c2ccccc2)nc1C(=O)N(Cc1ccc(-c2ccc(CNCCc3ccc(S(C)(=O)=O)cc3)cn2)cc1)C1CC1,2.91
2,CCn1c(SCC(=O)Nc2cc(C(F)(F)F)ccc2Cl)nc2ccccc2c1=O,4.32
3,CCCCc1cc(Cc2cnc(N)nc2N)cc(OC)c1OC,0.98
4,CCCCNC(=O)[C@@H](NC(=O)c1ccc(O)c(-c2ccc(Cl)c(Cl)c2)c1)C(C)C,3.47
5,O=C(Nc1nc2ccc(Cl)cc2s1)c1csnn1,-5.77
6,CCCCNCCOc1ccc(-c2nc(-c3ccccc3)c(-c3ccccc3)[nH]2)cc1,0.53
7,Cc1nc(C)c(-c2ccc(S(=O)(=O)c3ccc(Cl)cc3)cc2)c(O)c1Br,4.12
8,O=C(NCC1CCC(C(=O)NC2CCCc3ccccc32)CC1)c1ccc(O)c(-c2ccc(Cl)c(Cl)c2)c1 (stereo not given),4.27
9,COc1cc(Cc2cnc(N)nc2N)cc(OCc2cccc(C(=O)O)c2)c1OC,1.03
10,O=S(=O)(Nc1cc2c(cc1OCCCN1CCCCC1)CCNCC2)c1ccc(-c2ccc(Cl)cc2)cc1,-0.37
11,CC1(C)C(N(O)C(=O)Nc2ccc(Cl)c(Cl)c2)N(c2ccc(Cl)c(Cl)c2)C(=O)N1CCc1ccccc1 (stereo not given),0
12,COc1ccc(-c2cc(C(=O)Nc3ccc4[nH]c(-c5ccccc5)nc4c3)[nH]n2)cc1,14.1
13,Cc1cc(NCCC(=O)Nc2ccccc2)nc(NCCc2ccccc2)n1,0.45
14,O=C(Nc1ccc(-c2ccccc2)cc1)Nc1ccc2c(c1)CCNCC2,-3.69
15,Cc1cccc(CC2CC(=O)N(c3ccc([N+](=O)[O-])cc3)C2=O)c1 (stereo not given),7.64
16,CN1CCN(c2ccc(Nc3c(C(N)=O)cnc4cc(-c5ccoc5)ccc34)cc2)CC1,3.57
17,CN1CCN(Cc2cc3cc(NC(=O)/C=C/c4ccc(Cl)cc4)ccc3s2)CC1,1.01
18,CCCC(=O)Nc1ccc(OCCCN(Cc2ccccc2F)c2ccc(C#N)c(C(F)(F)F)c2)cc1,0.71
19,CCc1c(CCNCCCCCCNCCc2ccccc2)ccc(OC)c1OC,2.63
20,COc1ccc(Nc2ncc3c(-c4cccc(NC(=O)Cc5cccnc5)c4)c[nH]c3n2)cc1OC,-1.58
